Measurements taken from PubChem BioAssay AID1159580 (chemical genetic matrix, 2015).
In all, about 5,500 compounds went through this assay and about 2,000 (36%) were called active. Inconclusive results (about 18%) are left out. No stated cut-off is given here; in the data, active means normalized growth mostly below about 0.91 (no sharp cut-off); inconclusive means no clear call, values can overlap the other calls; inactive means mostly above about 0.92. This is one part of the list.

Test: chemical genetic growth profiling, strain panel (AID 1159580);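 further: tested at 20 µM; growth read once vehicle control cultures reached saturation at 30 °C; 1 = growth at the plate median or of vehicle wells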
Conditions: growth OD

Measured: normalized growth

C[C@]12CCC3c4ccc(O)cc4CCC3C1CC[C@@H]2O (stereo not given in full)
active: S. cerevisiae deletion strains, locus YLR262C, strain YPT6 (second series), stronger effect = lower value 0.738 | S. cerevisiae deletion strains, locus YNL298W, strain CLA4, stronger effect = lower value 0.897 | S. cerevisiae deletion strains, locus YOR184W, strain ser1, stronger effect = lower value 0.857
inactive: S. cerevisiae deletion strains, locus YJR066W, strain TOR1, stronger effect = lower value 0.902 | S. cerevisiae deletion strains, locus YJR075W, strain HOC1, stronger effect = lower value 1.02 | S. cerevisiae deletion strains, locus YKL009W, strain mrt4, stronger effect = lower value 0.892 | S. cerevisiae deletion strains, locus YKL068W, stronger effect = lower value 1.02 | S. cerevisiae deletion strains, locus YKL085W, strain MDH1 (second series), stronger effect = lower value 1.04 | S. cerevisiae deletion strains, locus YKL085W, strain MDH1, stronger effect = lower value 1.04 | S. cerevisiae deletion strains, locus YKL160W, strain elf1, stronger effect = lower value 0.988 | S. cerevisiae deletion strains, locus YKL190W, strain CNB1, stronger effect = lower value 1.03 | S. cerevisiae deletion strains, locus YKR001C, strain vps1, stronger effect = lower value 0.915 | S. cerevisiae deletion strains, locus YKR026C, strain gcn3, stronger effect = lower value 1.03 | S. cerevisiae deletion strains, locus YKR091W, strain srl3, stronger effect = lower value 1.02 | S. cerevisiae deletion strains, locus YLL001W, strain dnm1, stronger effect = lower value 1.02 | S. cerevisiae deletion strains, locus YLL026W, stronger effect = lower value 0.982 | S. cerevisiae deletion strains, locus YLL041C, strain sdh2, stronger effect = lower value 1.02 | S. cerevisiae deletion strains, locus YLR027C, strain aat2, stronger effect = lower value 0.973 | S. cerevisiae deletion strains, locus YLR039C, strain RIC1, stronger effect = lower value 0.866 | S. cerevisiae deletion strains, locus YLR058C, strain SHM2, stronger effect = lower value 1 | S. cerevisiae deletion strains, locus YLR102C, strain apc9, stronger effect = lower value 1.01 | S. cerevisiae deletion strains, locus YLR113W, strain HOG1, stronger effect = lower value 0.983 | S. cerevisiae deletion strains, locus YLR221C, strain rsa3, stronger effect = lower value 0.977 | S. cerevisiae deletion strains, locus YLR258W, strain gsy2, stronger effect = lower value 0.96 | S. cerevisiae deletion strains, locus YLR262C, strain YPT6, stronger effect = lower value 0.819 | S. cerevisiae deletion strains, locus YLR268W, strain sec22, stronger effect = lower value 0.936 | S. cerevisiae deletion strains, locus YLR320W, strain mms22, stronger effect = lower value 0.892 | S. cerevisiae deletion strains, locus YLR330W, strain CHS5, stronger effect = lower value 1 | S. cerevisiae deletion strains, locus YLR342W, strain FKS1 (second series), stronger effect = lower value 0.868 | S. cerevisiae deletion strains, locus YLR342W, strain FKS1, stronger effect = lower value 1 | S. cerevisiae deletion strains, locus YLR357W, strain rsc2, stronger effect = lower value 1.03 | S. cerevisiae deletion strains, locus YLR370C, strain arc18, stronger effect = lower value 1 | S. cerevisiae deletion strains, locus YLR371W, strain rom2, stronger effect = lower value 1.02 | S. cerevisiae deletion strains, locus YLR384C, strain iki3, stronger effect = lower value 1.02 | S. cerevisiae deletion strains, locus YLR418C, strain cdc73, stronger effect = lower value 0.896 | S. cerevisiae deletion strains, locus YML016C, strain PPZ1, stronger effect = lower value 1.01 | S. cerevisiae deletion strains, locus YML032C, strain rad52, stronger effect = lower value 0.977 | S. cerevisiae deletion strains, locus YML120C, strain ndi1, stronger effect = lower value 0.996 | S. cerevisiae deletion strains, locus YML124C, strain tub3, stronger effect = lower value 1.01 | S. cerevisiae deletion strains, locus YMR058W, strain fet3, stronger effect = lower value 0.917 | S. cerevisiae deletion strains, locus YMR078C, strain ctf18, stronger effect = lower value 0.985 | S. cerevisiae deletion strains, locus YMR125W, strain sto1, stronger effect = lower value 1.1 | S. cerevisiae deletion strains, locus YMR129W, stronger effect = lower value 1.02 | S. cerevisiae deletion strains, locus YMR205C, strain PFK2, stronger effect = lower value 1.01 | S. cerevisiae deletion strains, locus YMR223W, strain ubp8, stronger effect = lower value 0.974 | S. cerevisiae deletion strains, locus YMR231W, strain pep5, stronger effect = lower value 1.01 | S. cerevisiae deletion strains, locus YMR263W, strain SAP30, stronger effect = lower value 0.98 | S. cerevisiae deletion strains, locus YMR307W, strain GAS1, stronger effect = lower value 0.929 | S. cerevisiae deletion strains, locus YNL067W, strain RPL9B, stronger effect = lower value 0.978 | S. cerevisiae deletion strains, locus YNL071W, strain lat1, stronger effect = lower value 0.958 | S. cerevisiae deletion strains, locus YNL153C, strain GIM3, stronger effect = lower value 0.955 | S. cerevisiae deletion strains, locus YNL183C, strain NPR1, stronger effect = lower value 0.912 | S. cerevisiae deletion strains, locus YNL209W, strain ssb2, stronger effect = lower value 1.01 | S. cerevisiae deletion strains, locus YNL233W, strain BNI4, stronger effect = lower value 0.997 | S. cerevisiae deletion strains, locus YNL248C, strain rpa49, stronger effect = lower value 0.993 | S. cerevisiae deletion strains, locus YNL250W, strain rad50, stronger effect = lower value 0.955 | S. cerevisiae deletion strains, locus YNL271C, strain bni1, stronger effect = lower value 0.977 | S. cerevisiae deletion strains, locus YNL307C, strain MCK1, stronger effect = lower value 0.987 | S. cerevisiae deletion strains, locus YNL322C, strain KRE1 (second series), stronger effect = lower value 1.03 | S. cerevisiae deletion strains, locus YNR049C, strain mso1, stronger effect = lower value 1.02 | S. cerevisiae deletion strains, locus YNR052C, strain pop2, stronger effect = lower value 0.928 | S. cerevisiae deletion strains, locus YOL006C, strain TOP1, stronger effect = lower value 0.744 | S. cerevisiae deletion strains, locus YOL012C, strain htz1 1.8 | S. cerevisiae deletion strains, locus YOL147C, strain pex11, stronger effect = lower value 1 | S. cerevisiae deletion strains, locus YOR001W, strain rrp6, stronger effect = lower value 0.948 | S. cerevisiae deletion strains, locus YOR061W, strain CKA2, stronger effect = lower value 0.984 | S. cerevisiae deletion strains, locus YOR069W, strain VPS5, stronger effect = lower value 1 | S. cerevisiae deletion strains, locus YOR070C, strain gyp1, stronger effect = lower value 0.974 | S. cerevisiae deletion strains, locus YOR080W, strain dia2, stronger effect = lower value 0.996 | S. cerevisiae deletion strains, locus YOR083W, strain WHI5, stronger effect = lower value 0.96 | S. cerevisiae deletion strains, locus YOR106W, strain vam3, stronger effect = lower value 0.934 | S. cerevisiae deletion strains, locus YOR136W, strain idh2, stronger effect = lower value 0.978 | S. cerevisiae deletion strains, locus YOR144C, strain elg1, stronger effect = lower value 0.974 | S. cerevisiae deletion strains, locus YOR231W, strain MKK1, stronger effect = lower value 0.928 | S. cerevisiae deletion strains, locus YOR265W, strain rbl2, stronger effect = lower value 0.986 | S. cerevisiae deletion strains, locus YOR270C, strain vph1, stronger effect = lower value 0.797 | S. cerevisiae deletion strains, locus YOR290C, strain snf2, stronger effect = lower value 0.906 | S. cerevisiae deletion strains, locus YOR316C, strain cot1, stronger effect = lower value 1 | S. cerevisiae deletion strains, locus YPL051W, strain arl3, stronger effect = lower value 0.953 | S. cerevisiae deletion strains, locus YPL055C, strain LGE1, stronger effect = lower value 0.907 | S. cerevisiae deletion strains, locus YPL078C, strain atp4, stronger effect = lower value 0.963 | S. cerevisiae deletion strains, locus YPL106C, strain sse1, stronger effect = lower value 1.08 | S. cerevisiae deletion strains, locus YPL240C, strain hsp82, stronger effect = lower value 0.999 | S. cerevisiae deletion strains, locus YPL256C, strain CLN2, stronger effect = lower value 0.99 | S. cerevisiae deletion strains, locus YPR119W, strain clb2, stronger effect = lower value 1.03 | S. cerevisiae deletion strains, locus YPR141C, strain kar3, stronger effect = lower value 1.03 | S. cerevisiae deletion strains, locus YPR163C, strain tif3, stronger effect = lower value 0.963 | S. cerevisiae deletion strains, locus YPR167C, strain met16, stronger effect = lower value 0.985 | S. cerevisiae deletion strains, strain wtn01, stronger effect = lower value 0.92 | S. cerevisiae strains, strain wild type, stronger effect = lower value 1
